The whole screen tested about 310,000 compounds, of which about 14,000 (4.5%) showed an effect of 50% or more. Effects have a minus sign here. What follows is part of a selection rich in strong results, with near analogues and random picks from the rest.
The molecules below were run against human ether-à-go-go-related gene (hERG) potassium channel (human, UniProt Q12809) (assay: primary screen, population patch clamp on CHO cells stably expressing hERG; higher = less effect of the substance).
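Note: peak tail current of the secondary pulse compared with the same well before compound.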

Chain of human ether-à-go-go-related gene (hERG) potassium channel (Q12809 whole entry, looked up): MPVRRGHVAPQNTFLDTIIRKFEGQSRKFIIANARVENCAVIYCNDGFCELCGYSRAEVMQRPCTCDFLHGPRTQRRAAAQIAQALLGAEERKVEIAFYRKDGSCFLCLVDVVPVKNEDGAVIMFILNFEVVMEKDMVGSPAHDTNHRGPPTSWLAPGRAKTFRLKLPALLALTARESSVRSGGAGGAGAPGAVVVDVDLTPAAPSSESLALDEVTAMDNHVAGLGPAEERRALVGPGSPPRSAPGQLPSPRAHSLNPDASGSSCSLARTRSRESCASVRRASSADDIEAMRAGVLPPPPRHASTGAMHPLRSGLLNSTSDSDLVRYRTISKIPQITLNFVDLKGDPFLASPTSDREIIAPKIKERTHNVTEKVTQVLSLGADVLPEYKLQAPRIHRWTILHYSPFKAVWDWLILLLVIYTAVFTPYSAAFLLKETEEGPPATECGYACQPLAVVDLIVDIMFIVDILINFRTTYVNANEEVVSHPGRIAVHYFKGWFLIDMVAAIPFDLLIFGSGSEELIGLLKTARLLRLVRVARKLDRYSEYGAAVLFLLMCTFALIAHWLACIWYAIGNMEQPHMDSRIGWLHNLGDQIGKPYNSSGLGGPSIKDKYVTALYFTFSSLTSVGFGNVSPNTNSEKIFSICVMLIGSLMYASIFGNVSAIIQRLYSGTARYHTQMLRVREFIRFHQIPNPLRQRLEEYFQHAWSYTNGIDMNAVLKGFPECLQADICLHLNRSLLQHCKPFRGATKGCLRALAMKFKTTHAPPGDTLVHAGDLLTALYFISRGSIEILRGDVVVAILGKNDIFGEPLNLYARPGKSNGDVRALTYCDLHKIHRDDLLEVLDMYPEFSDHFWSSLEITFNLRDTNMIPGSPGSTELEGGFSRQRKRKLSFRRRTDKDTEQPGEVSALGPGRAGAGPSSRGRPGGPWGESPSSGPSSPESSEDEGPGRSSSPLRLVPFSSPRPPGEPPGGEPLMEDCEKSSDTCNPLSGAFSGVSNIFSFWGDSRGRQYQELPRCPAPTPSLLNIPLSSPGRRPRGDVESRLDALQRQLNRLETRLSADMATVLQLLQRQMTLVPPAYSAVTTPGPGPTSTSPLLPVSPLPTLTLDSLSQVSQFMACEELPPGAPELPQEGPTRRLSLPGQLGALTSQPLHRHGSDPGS

SMILES	hERG current change (%, negative = inhibition) at 10uM [%]
CCOc1ccc(OCCCCNCCN)cc1.O=C(O)C(=O)O	5.79
CCOC(=O)C(C)On1c(-c2ccc(Cl)cc2)nc2ccc([N+](=O)[O-])cc21 (centres unmarked)	-20.4
CSc1nc(C)cc(Oc2ccc(OCCOc3ccccc3)nn2)n1	-23.2
Cc1cc(C)n2nc(C(=O)OCCOc3ccc(Br)cc3)nc2n1	-55.3
O=C(CSc1nnc(SCc2ccc(F)cc2)s1)Nc1ccc(C(=O)O)cc1	18.6
Cc1nc(Nc2nc3c(c(=O)[nH]2)CCC3)nc2ccccc12	-10.2
Cn1c(-c2ccc(N)cc2)nc2ccccc21	-3.42
O=C(Nc1cccc(-c2cccc(Cl)c2)c1)C1CCN(Cc2ccccn2)CC1	-77.8
C/C(Cl)=C/Cn1c(SCC(C)C)nc2c1c(=O)[nH]c(=O)n2C	15.2
COc1cc(Cl)c(CN2CCCC(CO)(Cc3ccccc3F)C2)cc1OC (centres unmarked)	-20.1
Cc1ccsc1C(=O)C1CCCN(Cc2ccc(O)cc2)C1 (centres unmarked)	-22.9
O=C(Nc1cc(Cl)ccc1-n1cncn1)c1cccc(S(=O)(=O)N2CCOCC2)c1	-61.9
CCOc1ccc(Cn2c(C)nc([N+](=O)[O-])c2SCC(O)CCl)cc1[N+](=O)[O-] (centres unmarked)	-68.2
Cc1occc1-c1nc(-c2ccncc2)no1	-10.4
Cc1ccc(Cl)cc1NC(=S)N(CCCN1CCOCC1)Cc1ccco1	-28.5
CCOc1ccc(NC(=O)CN(C)C(=O)/C=C/c2ccco2)cc1OCC	-61.2
O=c1cc(CN2CCCCC2)nc(C2CC2)[nH]1	-2.2
CC1CN(CCOc2ccccc2-c2ccccc2)CC(C)O1.O=C(O)C(=O)O (centres unmarked)	-9.99
Cc1ccc(NC(=S)NNC(=S)NC2CCCCC2)cc1	21
O=C(NCc1ccccc1F)C1CC(=O)N(c2ccc3c(c2)OCCO3)C1 (centres unmarked)	-2.83
Cc1[nH]n(-c2ccc([N+](=O)[O-])cc2)c(=O)c1C=NCCN1CCN(C(=O)C(C)C)CC1	-64.2
COCCNC(=O)c1ccc(CS(=O)(=O)c2ccc(OC)cc2)o1	-0.154
O=C(O)c1cc(-c2ccccc2)nn1CC1CC(c2cccc([N+](=O)[O-])c2)=NO1 (centres unmarked)	19.1

SMILES	hERG current change (%, negative = inhibition) at 10uM [%]
COc1ccc(N/C(N)=N/c2nc(CSc3ccc(Cl)cc3)cc(=O)[nH]2)cc1	17.5
O=C(CSc1nn(-c2ccc(F)cc2)c(=S)s1)N1CCN(C(=O)c2ccco2)CC1	-75
O=C(NNc1nc2ccccc2s1)c1ccccc1F	-7.04
COc1ccc(CNc2ncc(-c3cccc([N+](=O)[O-])c3)n2C)c(OC)c1OC.O=C(O)C(=O)O	-47.5
CN(CC(=O)Nc1ccc(Cl)c(C(F)(F)F)c1)C(=O)CCCNC(=O)c1ccc(Cl)cc1	-52.2
COc1ccc(CN2CCc3ccc(NC(=O)CCc4ccccc4OC)cc3C2)c(O)c1	-35.2
O=C(C1=C[C@@H](c2coc3ccccc3c2=O)C[C@@H](OCc2ccc(CO)cc2)O1)N1CCCCCCC1	-66.5
CC(=O)c1cc(CN2C(=O)CCC2=O)cs1	5.27
O=C1COc2ccc(C(=O)c3ccccc3C(=O)NCc3ccccc3)cc2N1	-5.41
COc1cccc(Oc2ccc(S(=O)(=O)N3CCCC3)cc2[N+](=O)[O-])c1	-57.1
O=C(NCc1ccccc1OC(F)(F)F)C1CCC(=O)N(Cc2cccc(F)c2)C1 (centres unmarked)	-12.4
O=C(Nc1ccc2ncccc2c1)c1cc(Cl)ccc1Cl	12.6
COc1cc2c(cc1OC)CN(C(=O)C(C)(C)C)CC2	17.6
Cc1ncc(CN2CCCC(C(=O)Nc3ccc(-c4cccc(F)c4)cc3)C2)n1C (centres unmarked)	-69.5
COC(=O)C(=NNc1c(C)n(C)n(-c2ccccc2)c1=O)C(=O)OC	9.93
CCCN(CCC)CCCOC(=O)c1ccc(Cl)cc1Cl.Cl	-70.1
CCOP(=O)(c1ccccc1)c1nc(-c2ccccc2Cl)oc1N1CCCCC1 (centres unmarked)	-11.4
COCCSc1ccccc1C(=O)Nc1ccc2c(c1)OCCO2	5.7
Cc1ccccc1SCC(=O)N1CCN(c2ccc(C(F)(F)F)cn2)CC1	-38
N#CCCn1cc(C(=O)Nc2ccc([N+](=O)[O-])cc2)c(-c2ccc3c(c2)OCCO3)n1	-72.8
O=C(NC(=S)NCCc1ccccn1)c1ccco1	17.4
CCCCNC(=O)[C@H]1C[C@H]1[C@@H](O)[C@H](CO)NC(=O)[C@H](CC(C)C)NC(=O)OC(C)(C)C	16.1
COc1ccccc1C(=O)N/C(=C\c1ccccc1)C(=O)NCc1ccco1	-38.1

SMILES	hERG current change (%, negative = inhibition) at 10uM [%]
COc1cccc(C(=O)Nc2nnc(-c3ccccc3)s2)c1OC	4.52
CCOC(=O)Cn1nc(C)c(NC(=O)COc2ccc(C)c(C)c2)c1C	12.2
CCCN(Cc1ccco1)S(=O)(=O)c1ccc(OC)c(OC)c1	0.00658
Cc1sc2ncnc(N3CCC(C(=O)NNC(=O)COc4ccccc4Cl)CC3)c2c1C	-38.6
Cc1cccc(N2CCN(c3nnnn3-c3ccccc3)CC2C)c1 (centres unmarked)	-10.8
Cc1cc(=S)c2cccc(C)c2[nH]1	9.4
Cc1ccc(C(=O)Oc2cccc(NC(=O)c3ccccc3)c2)cc1C	19.2
CCOCCCNC(=O)/C(C#N)=C/c1ccccc1F	23.5
O=C(NCCc1ccc(Cl)cc1)C(=O)c1c[nH]c2ccccc12	-10.8
Cc1cc(C(=O)NC2CCN(Cc3ccccc3)CC2)n[nH]1	-19.8
COc1ccc(-c2n[nH]c3c2CN(C(=O)c2ccccc2)CC3)cc1	-6.13
C=CCC(=O)OCCCCCCOc1ccc(C(=O)O)cc1	-3.87
CCN(C(=O)COC(=O)c1ccc2[nH]c3c(c2c1)CCCC3)C1CCS(=O)(=O)C1 (centres unmarked)	-8.35
COc1ccccc1/C=N/NC(=O)c1cccc(NC(=O)c2ccccc2C)c1	-4.64
COc1ccc(C2=NCC(=O)N(CC(=O)NCc3ccco3)c3sc4c(c32)CCCC4)cc1OC	-17.3
COc1ccc2nc(C)cc(NCCN3CCOCC3)c2c1	15.4
COCCCNCCCOc1ccc(Cl)cc1C(C)(C)C	-57.5
CCOC(=O)N1CCN(Cc2nc3ccc([N+](=O)[O-])cc3c(=O)n2-c2cccc(OC)c2)CC1	-39.8
CS(=O)(=O)Nc1ccc(C2=NN(C(=O)C3CCCCC3)C(c3cccs3)C2)cc1 (centres unmarked)	-22.8
CCc1cccc(NC(=S)N(CCOC)C(C)c2ccco2)c1 (centres unmarked)	-2.48
OC(COCC(F)(F)C(F)(F)C(F)(F)C(F)F)Cn1c2ccc(Cl)cc2c2cc(Cl)ccc21 (centres unmarked)	-9.49
Cn1c(SCC(=O)Nc2ccccc2O)nnc1-c1ccco1	-27.4
CCC(C)NC(=O)C1c2ccccc2C(=O)N1Cc1cc(OC)ccc1OC (centres unmarked)	9.25

SMILES	hERG current change (%, negative = inhibition) at 10uM [%]
CC(=O)c1cccc(NC(=O)/C(=C/c2ccco2)NC(=O)c2ccco2)c1	-18.6
CC1CC(C)CN(C(=O)c2cc3ccccc3o2)C1 (centres unmarked)	-2.2
COc1ccccc1N1CCN(CCCCN2C(=O)C3CCCCN3C2=O)CC1 (centres unmarked)	-12.8
CCN(Cc1ccccc1)C(=O)C(C)OC(=O)c1cc(S(=O)(=O)Nc2c(C)n(C)n(-c3ccccc3)c2=O)ccc1C (centres unmarked)	-19.3
Cc1ccc(C(=O)c2ccccc2C(=O)OCC(=O)NC(C)(C)C)cc1	-0.829
O=C(c1ccco1)N1CCN(c2ncnc3c2oc2ccccc23)CC1	-55.4
O=C(O)c1ccc(/C=C2\SC(=S)N(NC(=O)c3ccccc3[N+](=O)[O-])C2=O)cc1	12.4
O=S(=O)(c1ccc(Cl)cc1)N1CCN(C2CCCCCC2)CC1	-17.3
COc1ccc(CCn2c(=N)c(S(=O)(=O)c3ccc(C)cc3)cc3c(=O)n4ccccc4nc32)cc1	15.1
COCCn1c(-c2ccc(Cl)cc2Cl)nc2c(c(=O)c3ccccc3n2C)c1=O	-8.66
CCOC(=O)c1sc(NC(=O)CN2CCN(c3ccc(OC)cc3)CC2)nc1C	-20.6
CCn1c(SCC(=O)N/N=C(\C)c2ccncc2)nnc1-c1ccc(C)cc1	-20.6
CC(=O)Nc1ccccc1-c1nn[nH]n1	0.73
CC1C(=O)CC(c2ccc([N+](=O)[O-])cc2)NC1c1ccc([N+](=O)[O-])cc1.Cl (centres unmarked)	-69.7
Cc1nc(Cc2nnc(SCC(=O)Nc3c(C)cccc3C)o2)cs1	15.1
Cc1ccccc1NC(=S)N(CCN1CCCCC1)Cc1ccco1	-30.2
Cc1ccc2nc(Cl)c3cc(C(=O)NCCCN4CCCC4)sc3c2c1	-10.3
O=C(N/N=C/c1c[nH]c2ccc(Br)cc12)c1ccn(Cc2ccc(Cl)cc2Cl)n1	6.95
COc1ccc(NC(=O)C(F)(F)F)cc1OC	15.1
CCCCn1c(N)c(N(C)C(=O)c2ccc(-n3cccn3)cc2)c(=O)[nH]c1=O	0.138
